We go through 40 targets from the supplement of paper PMC10849652.

Targets with a hit are over-represented here; the source holds about 7,900 in all. About 0.6% of all pairs of compound and target were hits. Values without a mark were called inactive.

Chain of UniProt Q9NV70 (Q9NV70 whole entry, looked up): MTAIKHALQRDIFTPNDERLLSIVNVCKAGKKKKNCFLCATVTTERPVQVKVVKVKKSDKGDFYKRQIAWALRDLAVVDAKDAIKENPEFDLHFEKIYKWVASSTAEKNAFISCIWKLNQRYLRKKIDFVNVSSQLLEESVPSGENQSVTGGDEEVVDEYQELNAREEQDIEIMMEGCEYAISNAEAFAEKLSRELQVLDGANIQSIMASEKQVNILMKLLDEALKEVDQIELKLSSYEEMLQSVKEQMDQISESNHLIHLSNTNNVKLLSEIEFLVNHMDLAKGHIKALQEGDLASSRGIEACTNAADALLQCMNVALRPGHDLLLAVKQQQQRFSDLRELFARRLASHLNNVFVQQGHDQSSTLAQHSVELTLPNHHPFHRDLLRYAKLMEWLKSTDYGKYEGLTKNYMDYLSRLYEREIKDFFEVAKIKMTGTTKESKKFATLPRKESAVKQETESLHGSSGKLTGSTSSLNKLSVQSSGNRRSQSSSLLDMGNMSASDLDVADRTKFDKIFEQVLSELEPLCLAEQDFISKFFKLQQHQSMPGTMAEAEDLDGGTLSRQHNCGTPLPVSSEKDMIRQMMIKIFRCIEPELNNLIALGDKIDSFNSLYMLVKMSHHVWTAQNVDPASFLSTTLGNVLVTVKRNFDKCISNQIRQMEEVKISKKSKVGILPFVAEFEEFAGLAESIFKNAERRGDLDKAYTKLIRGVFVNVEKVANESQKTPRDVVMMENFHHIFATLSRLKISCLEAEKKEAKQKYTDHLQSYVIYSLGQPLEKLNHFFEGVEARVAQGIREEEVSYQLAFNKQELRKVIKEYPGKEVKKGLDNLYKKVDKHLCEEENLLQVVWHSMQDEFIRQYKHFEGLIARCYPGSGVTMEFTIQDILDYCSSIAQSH
Chain of UniProt Q14118 (Q14118 whole entry, looked up): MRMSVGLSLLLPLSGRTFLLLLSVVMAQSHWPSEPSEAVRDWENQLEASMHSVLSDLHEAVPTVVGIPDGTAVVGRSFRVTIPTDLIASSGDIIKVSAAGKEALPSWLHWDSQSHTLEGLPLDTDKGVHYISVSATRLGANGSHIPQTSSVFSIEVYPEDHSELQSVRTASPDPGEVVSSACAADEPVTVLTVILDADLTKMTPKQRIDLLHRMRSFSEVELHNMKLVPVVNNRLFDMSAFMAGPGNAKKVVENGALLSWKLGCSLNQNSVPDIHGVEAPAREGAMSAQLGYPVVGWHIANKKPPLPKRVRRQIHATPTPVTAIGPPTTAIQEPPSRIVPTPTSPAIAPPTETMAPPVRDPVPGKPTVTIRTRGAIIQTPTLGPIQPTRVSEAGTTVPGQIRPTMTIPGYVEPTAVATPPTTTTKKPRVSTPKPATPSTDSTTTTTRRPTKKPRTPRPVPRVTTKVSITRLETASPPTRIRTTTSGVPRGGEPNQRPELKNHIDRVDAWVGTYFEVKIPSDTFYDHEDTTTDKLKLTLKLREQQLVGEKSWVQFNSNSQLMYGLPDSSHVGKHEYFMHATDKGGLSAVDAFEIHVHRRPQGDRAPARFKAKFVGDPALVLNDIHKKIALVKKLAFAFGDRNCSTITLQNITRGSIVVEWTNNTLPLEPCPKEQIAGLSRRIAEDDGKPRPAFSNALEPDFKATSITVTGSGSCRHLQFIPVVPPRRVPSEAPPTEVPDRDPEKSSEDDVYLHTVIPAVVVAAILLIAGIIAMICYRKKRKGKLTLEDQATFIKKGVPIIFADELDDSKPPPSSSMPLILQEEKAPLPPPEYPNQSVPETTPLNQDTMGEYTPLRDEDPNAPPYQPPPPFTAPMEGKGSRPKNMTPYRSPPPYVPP
Chain of UniProt Q8N5C7 (Q8N5C7 whole entry, looked up): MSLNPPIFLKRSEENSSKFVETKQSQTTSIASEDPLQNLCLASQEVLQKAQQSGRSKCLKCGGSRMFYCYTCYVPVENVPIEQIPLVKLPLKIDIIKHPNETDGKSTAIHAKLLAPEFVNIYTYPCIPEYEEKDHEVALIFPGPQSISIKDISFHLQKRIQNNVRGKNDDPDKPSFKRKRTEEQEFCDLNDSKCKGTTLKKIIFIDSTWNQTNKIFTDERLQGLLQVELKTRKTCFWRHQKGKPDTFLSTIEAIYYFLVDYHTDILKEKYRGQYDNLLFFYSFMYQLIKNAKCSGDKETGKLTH
Chain of UniProt Q9NRY5 (Q9NRY5 whole entry, looked up): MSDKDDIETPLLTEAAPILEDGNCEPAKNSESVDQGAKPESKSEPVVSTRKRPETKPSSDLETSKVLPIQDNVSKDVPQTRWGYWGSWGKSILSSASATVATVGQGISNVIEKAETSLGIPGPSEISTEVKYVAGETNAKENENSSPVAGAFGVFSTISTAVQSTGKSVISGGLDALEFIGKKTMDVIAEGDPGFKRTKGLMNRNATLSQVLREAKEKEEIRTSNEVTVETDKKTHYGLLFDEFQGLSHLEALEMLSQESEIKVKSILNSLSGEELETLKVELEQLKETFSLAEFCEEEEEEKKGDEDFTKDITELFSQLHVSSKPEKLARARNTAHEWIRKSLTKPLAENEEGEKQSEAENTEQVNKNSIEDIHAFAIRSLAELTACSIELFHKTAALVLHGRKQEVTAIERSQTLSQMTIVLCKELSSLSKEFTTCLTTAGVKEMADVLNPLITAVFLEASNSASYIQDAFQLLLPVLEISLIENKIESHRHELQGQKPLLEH
Chain of UniProt Q9H2U1 (Q9H2U1 whole entry, looked up): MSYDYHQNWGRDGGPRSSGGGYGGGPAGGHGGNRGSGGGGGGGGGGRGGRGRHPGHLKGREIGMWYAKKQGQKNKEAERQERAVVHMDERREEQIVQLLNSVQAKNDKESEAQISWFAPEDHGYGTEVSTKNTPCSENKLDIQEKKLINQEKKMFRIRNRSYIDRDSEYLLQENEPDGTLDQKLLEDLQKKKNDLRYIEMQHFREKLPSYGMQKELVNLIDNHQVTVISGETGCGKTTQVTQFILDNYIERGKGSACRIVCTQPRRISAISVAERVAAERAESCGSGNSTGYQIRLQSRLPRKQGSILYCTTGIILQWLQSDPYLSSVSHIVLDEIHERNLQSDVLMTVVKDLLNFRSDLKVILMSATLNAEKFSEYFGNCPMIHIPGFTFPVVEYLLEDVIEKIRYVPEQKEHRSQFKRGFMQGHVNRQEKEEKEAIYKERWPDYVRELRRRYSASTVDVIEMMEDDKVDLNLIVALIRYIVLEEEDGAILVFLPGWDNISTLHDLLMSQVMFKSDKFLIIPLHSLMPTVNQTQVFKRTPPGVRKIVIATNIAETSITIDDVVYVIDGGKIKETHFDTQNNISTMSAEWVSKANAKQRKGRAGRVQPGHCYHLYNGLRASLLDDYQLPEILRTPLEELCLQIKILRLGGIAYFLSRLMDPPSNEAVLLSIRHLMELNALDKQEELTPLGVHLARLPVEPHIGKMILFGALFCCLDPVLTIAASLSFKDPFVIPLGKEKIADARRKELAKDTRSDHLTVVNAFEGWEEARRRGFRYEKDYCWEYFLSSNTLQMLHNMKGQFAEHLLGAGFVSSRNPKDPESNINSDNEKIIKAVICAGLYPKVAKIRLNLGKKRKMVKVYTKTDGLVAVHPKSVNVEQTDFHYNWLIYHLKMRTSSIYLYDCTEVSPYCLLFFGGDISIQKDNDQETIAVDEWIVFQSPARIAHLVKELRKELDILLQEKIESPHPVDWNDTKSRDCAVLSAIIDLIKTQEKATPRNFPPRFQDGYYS
Chain of UniProt O00471 (O00471 whole entry, looked up): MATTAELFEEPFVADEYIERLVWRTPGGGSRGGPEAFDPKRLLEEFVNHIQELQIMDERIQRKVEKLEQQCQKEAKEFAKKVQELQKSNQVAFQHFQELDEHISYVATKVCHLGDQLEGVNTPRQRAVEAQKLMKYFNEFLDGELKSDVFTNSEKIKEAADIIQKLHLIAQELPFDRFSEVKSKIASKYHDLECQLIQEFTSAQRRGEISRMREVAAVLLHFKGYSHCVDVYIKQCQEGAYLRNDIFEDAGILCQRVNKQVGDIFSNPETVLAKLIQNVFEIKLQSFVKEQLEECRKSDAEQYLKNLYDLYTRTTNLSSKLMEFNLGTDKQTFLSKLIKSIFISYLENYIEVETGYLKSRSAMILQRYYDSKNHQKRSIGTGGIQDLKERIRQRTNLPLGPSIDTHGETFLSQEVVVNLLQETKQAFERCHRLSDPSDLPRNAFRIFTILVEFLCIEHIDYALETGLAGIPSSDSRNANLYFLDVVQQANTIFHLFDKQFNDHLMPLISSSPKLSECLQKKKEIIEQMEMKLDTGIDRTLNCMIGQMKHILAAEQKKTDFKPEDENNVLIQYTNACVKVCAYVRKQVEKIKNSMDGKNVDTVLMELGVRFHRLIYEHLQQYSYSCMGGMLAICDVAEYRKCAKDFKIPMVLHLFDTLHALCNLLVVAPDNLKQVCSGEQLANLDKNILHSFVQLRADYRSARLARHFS
Chain of UniProt O76075 (O76075 whole entry, looked up): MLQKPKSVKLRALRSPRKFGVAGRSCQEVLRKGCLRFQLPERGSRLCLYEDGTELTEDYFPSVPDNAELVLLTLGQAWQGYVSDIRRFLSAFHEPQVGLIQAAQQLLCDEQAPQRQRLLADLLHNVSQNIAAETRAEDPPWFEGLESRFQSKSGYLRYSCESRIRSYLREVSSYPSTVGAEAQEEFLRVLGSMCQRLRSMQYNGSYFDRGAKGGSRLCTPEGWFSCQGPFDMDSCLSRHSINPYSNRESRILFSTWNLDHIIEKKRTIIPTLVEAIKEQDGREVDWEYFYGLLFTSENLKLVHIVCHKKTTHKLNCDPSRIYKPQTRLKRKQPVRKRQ
Chain of UniProt Q8N128 (Q8N128 whole entry, looked up): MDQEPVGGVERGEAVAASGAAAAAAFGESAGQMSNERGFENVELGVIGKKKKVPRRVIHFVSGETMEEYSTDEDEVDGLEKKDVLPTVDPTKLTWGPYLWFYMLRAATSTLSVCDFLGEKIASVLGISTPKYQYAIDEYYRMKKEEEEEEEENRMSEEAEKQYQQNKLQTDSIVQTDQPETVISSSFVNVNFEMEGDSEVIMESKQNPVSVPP

Compound in one assay: COc1cc2ncnc(Nc3ccc(F)c(Cl)c3)c2cc1OCCCN1CCOCC1 [gefitinib]
Briefly: log2 fold change, soluble protein after heating vs DMSO (PISA); higher = thermal stabilisation; K562 cells, 10 uM, 30 min; active = over 0.2 and 3.5 SD of the protein, either way, in both replicates (recomputed). An outline of the steps: (§1)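 For each measurement, 10 μM compound was applied for 30 min to K562 cells at 2×10^6 cells/mL. Aliquots were heated for 3 min across 48°C-58°C, pooled, and extracted in PBS with 0.5% NP-40 at 4°C; the supernatant after 21,000xg for 90 min was soluble protein. This was quantified by TMTpro 16plex LC-MS/MS with channel sums equalised, and thermal stability was reported relative to control samples from duplicates, on a log2 fold-change scale.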
Consider DNAJB12 (UniProt Q9NXW2), for which the log2 fold change was 0.029.

As to DHFR (UniProt P00374), the log2 fold change was -0.021.

As for DFFB (UniProt O76075), the log2 fold change is -0.054.

Consider EXOC5 (UniProt O00471), for which the log2 fold change is -0.024.

Consider DCTPP1 (UniProt Q9H773), for which the log2 fold change was 0.

DHX40 (UniProt Q8IX18): the log2 fold change is 0.31.

Turning to EOGT (UniProt Q5NDL2), the log2 fold change is 0.008.

With DHCR7 (UniProt Q9UBM7), the log2 fold change was 0.088.

CUTA isoform 2 (UniProt O60888): the log2 fold change was 0.037.

For ERLIN1 (UniProt O75477), the log2 fold change is -0.051.

For the target EXOC1 (UniProt Q9NV70), the log2 fold change is -0.045.

On to CUX1 isoform 2 (UniProt Q13948), for which the log2 fold change is -0.029.

In the case of DNM2 (UniProt P50570), the log2 fold change is 0.002.

DHRS7B (UniProt Q6IAN0): the log2 fold change is 0.056.

As to DIP2A (UniProt Q14689), the log2 fold change is 0.008.

Take FAM114A2 (UniProt Q9NRY5): the log2 fold change was 0.002.

Take FAF2 (UniProt Q96CS3): the log2 fold change is 0.056.

With ECH1 (UniProt Q13011), the log2 fold change was -0.032.

In the case of DDOST (UniProt P39656), the log2 fold change is -0.019.

As to DCAF6 isoform 3 (UniProt Q58WW2), the log2 fold change was -0.01.

For the target DHCR24 (UniProt Q15392), the log2 fold change was 1.05 (active).

With DNAH11 (UniProt Q96DT5), the log2 fold change was -0.002.

In the case of DCAF13 (UniProt Q9NV06), the log2 fold change is -0.063.

Take CYBA (UniProt P13498): the log2 fold change is -0.007.

Take FADS1, A0A0A0MR51: the log2 fold change was 0.049.

For DPP8 (UniProt Q6V1X1), the log2 fold change is 0.042.

Turning to DDB1 (UniProt Q16531), the log2 fold change was -0.012.

As to CUX1 isoform 3 (UniProt P39880), the log2 fold change is 0.009.

For EHBP1L1 (UniProt Q8N3D4), the log2 fold change is -0.009.

With EXOC7 (UniProt Q9UPT5), the log2 fold change was -0.054.

With DHX36 (UniProt Q9H2U1), the log2 fold change was -0.127.

Turning to DBR1 (UniProt Q9UK59), the log2 fold change was -0.049.

Regarding ERLIN2 (UniProt O94905), the log2 fold change was -0.058.

As for DAG1 (UniProt Q14118), the log2 fold change was 0.032.

As for EFL1 (UniProt Q7Z2Z2), the log2 fold change was 0.019.

Take DHRS3 (UniProt O75911): the log2 fold change is 0.067.

In the case of FAM160B1 (UniProt Q5W0V3), the log2 fold change was 0.047.

As to EHD2 (UniProt Q9NZN4), the log2 fold change is -0.034.

On to DTWD1 (UniProt Q8N5C7), for which the log2 fold change is 0.069.

On to FAM177A1 isoform 2 (UniProt Q8N128), for which the log2 fold change was 0.031.

Compound in a further assay: COc1cccc2cc(-c3nc([C@H]4CC[C@H](C(=O)O)CC4)n4ncnc(N)c34)[nH]c12
The description is as above. An outline of the steps: as §1
As to DNAJB12 (UniProt Q9NXW2), the log2 fold change was 0.006.

In the case of DHFR (UniProt P00374), the log2 fold change is -0.05.

As for DFFB (UniProt O76075), the log2 fold change was 0.041.

For the target EXOC5 (UniProt O00471), the log2 fold change was -0.015.

DCTPP1 (UniProt Q9H773): the log2 fold change was 0.038.

Consider DHX40 (UniProt Q8IX18), for which the log2 fold change is -0.037.

As to EOGT (UniProt Q5NDL2), the log2 fold change is -0.021.

As to DHCR7 (UniProt Q9UBM7), the log2 fold change was -0.167.

As to CUTA isoform 2 (UniProt O60888), the log2 fold change is 0.012.

ERLIN1 (UniProt O75477): the log2 fold change is -0.14.

As to EXOC1 (UniProt Q9NV70), the log2 fold change was -0.129.

Regarding CUX1 isoform 2 (UniProt Q13948), the log2 fold change was 0.074.

Consider DNM2 (UniProt P50570), for which the log2 fold change was 0.023.

On to DHRS7B (UniProt Q6IAN0), for which the log2 fold change was -0.025.

As to DIP2A (UniProt Q14689), the log2 fold change is -0.004.

Take FAM114A2 (UniProt Q9NRY5): the log2 fold change was 0.035.

Consider FAF2 (UniProt Q96CS3), for which the log2 fold change is 0.009.

On to ECH1 (UniProt Q13011), for which the log2 fold change is 0.02.

Consider DDOST (UniProt P39656), for which the log2 fold change is 0.012.

For the target DCAF6 isoform 3 (UniProt Q58WW2), the log2 fold change is 0.059.

As to DHCR24 (UniProt Q15392), the log2 fold change was -0.038.

As to DNAH11 (UniProt Q96DT5), the log2 fold change is -0.203.

Turning to DCAF13 (UniProt Q9NV06), the log2 fold change was -0.112.

As for CYBA (UniProt P13498), the log2 fold change was 0.067.

As for FADS1, A0A0A0MR51, the log2 fold change was 0.009.

On to DPP8 (UniProt Q6V1X1), for which the log2 fold change was 0.037.

DDB1 (UniProt Q16531): the log2 fold change was 0.061.

CUX1 isoform 3 (UniProt P39880): the log2 fold change is 0.008.

Take EHBP1L1 (UniProt Q8N3D4): the log2 fold change was -0.026.

Turning to EXOC7 (UniProt Q9UPT5), the log2 fold change is -0.053.

DHX36 (UniProt Q9H2U1): the log2 fold change is 0.059.

On to DBR1 (UniProt Q9UK59), for which the log2 fold change was 0.054.

Consider ERLIN2 (UniProt O94905), for which the log2 fold change was -0.076.

On to DAG1 (UniProt Q14118), for which the log2 fold change was 0.082.

For the target EFL1 (UniProt Q7Z2Z2), the log2 fold change is 0.033.

For the target DHRS3 (UniProt O75911), the log2 fold change was 0.021.

For FAM160B1 (UniProt Q5W0V3), the log2 fold change was -0.027.

For EHD2 (UniProt Q9NZN4), the log2 fold change was 0.055.

DTWD1 (UniProt Q8N5C7): the log2 fold change was 0.031.

Consider FAM177A1 isoform 2 (UniProt Q8N128), for which the log2 fold change was -0.029.
